In PubChem BioAssay:
The source made the active and inactive calls.

How the values were obtained:
[1] = tested on: Plasmodium falciparum Sir2 (PF13_0152, Sir2A); test: pfSir2 binders on small-molecule microarrays, primary screen, biochemical, small-molecule microarray, 635 nm fluorescence (AID 1098); conditions: small-molecule microarray binding, fluorescence 635 nm; higher = more signal;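 also: score merges spot fluorescence intensity with its signal-to-noise ratio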
[2] = small-molecule microarray binders of probe aDKK1, primary screen, biochemical, biotinylated probe, 635/667 nm fluorescence (AID 1099); conditions: higher = more signal;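 also: score merges 667nm spot fluorescence with signal to noise across triplicate slides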
[3] = small-molecule microarray binders of probe aCHRDL2, primary screen, biochemical, biotinylated probe, 635/667 nm fluorescence (AID 1100); conditions: higher = more signal
[4] = splicing luciferase reporter signal modulators, primary screen, spliceosome inhibition project, cell-based, HEK293, splice +/- reporter (AID 1101); conditions: luminescence, 24 h, higher = more signal, called active from +8 up or from −8 down;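 also: HEK293 cells carrying a splicing-competent luciferase reporter gene; test concentration not given here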
[5] = molecular target: Fibroblast growth factor 10 (Homo sapiens) (UniProt O15520); test: FGF10 binders on small-molecule microarrays, primary screen, biochemical, small-molecule microarray, 635 nm fluorescence (AID 1102); conditions: FGF10 binding, fluorescence 635 nm, higher = more signal
[6] = tested on: glycogen synthase kinase-3 (GSK3A per assay name; protocol says GSK3B); test: GSK3 binders on small-molecule microarrays, primary screen, biochemical, small-molecule microarray, 635 nm fluorescence, GSK3A (AID 1103); conditions: small-molecule microarray binding, fluorescence 635 nm; higher = more signal; also: the record names both GSK3A and GSK3B
[7] = molecular target: Epidermal growth factor receptor (Homo sapiens) (UniProt P00533); test: EGFR binders on small-molecule microarrays, primary screen, biochemical, small-molecule microarray, 635 nm fluorescence (AID 1104); conditions: EGFR binding, higher = more signal;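 also: score merges 667 nm emission intensity with spot signal to noise over triplicate slides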
[8] = molecular target: Follistatin-related protein 3 (Homo sapiens) (UniProt O95633); test: FSTL3 binders on small-molecule microarrays, primary screen, biochemical, small-molecule microarray, 635 nm fluorescence (AID 1105); conditions: FSTL3 binding, higher = more signal;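 also: score merges emission near 667 nm and signal to noise per printed spot across three slides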
[9] = molecular target: Dickkopf-related protein 1 (Homo sapiens) (UniProt O94907); test: DKK1 binders on small-molecule microarrays, primary screen, biochemical, small-molecule microarray, 635 nm fluorescence scan (AID 1106); conditions: DKK1 binding, higher = more signal;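 also: score merges emission near 667 nm with signal to noise over three replicate slides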
[10] = tested on: Inhibin beta A chain (activin A); test: INHBA (activin A) binders on microarrays, primary screen, biochemical, small-molecule microarray, 635 nm fluorescence scan (AID 1107); conditions: small-molecule microarray binding, higher = more signal;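 also: mouse activin A protein probed at 4.33 µg/mL on printed slides; score merges bound-protein fluorescence near 667 nm with spot signal-to-noise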
[11] = tested on: Human papillomavirus type 1a protein E7 (residues 44-93); test: HPV1a E7 fragment binders on microarrays, primary screen, biochemical, small-molecule microarray, residues 44-93, 635 nm fluorescence (AID 1108); conditions: small-molecule microarray binding, fluorescence 635 nm; higher = more signal;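 also: E7 fragment applied at 1 µg/mL in TBST for 1 h at 4 C; score combines spot fluorescence with its signal to noise ratio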
[12] = modulators of HCV replicon luciferase signal, primary screen, HCV replication inhibitor project, Huh7 cells, luciferase reporter (AID 1109); conditions: 48 h, higher = more signal;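 also: huh7 hepatoma cells harbouring a luciferase neomycin HCV replicon reporter; luciferase luminescence as measure of HCV replicon replication; test concentration not given here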
[13] = molecular target: Left-right determination factor 2 (Homo sapiens) (UniProt O00292); test: LEFTY2 binders on small-molecule microarrays, primary screen, biochemical, small-molecule microarray, 635 nm fluorescence scan (AID 1110); conditions: LEFTY2 binding, higher = more signal
[14] = molecular target: Calmodulin-1 (Homo sapiens) (UniProt P0DP23); test: CALM1 binders on microarrays, EGTA buffer, profiling panel, biochemical, small-molecule microarray, Cy5-labelled CALM1 (AID 1111); conditions: Cy5-CALM1 binding fluorescence, higher = more signal;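 also: labelled calmodulin applied in Tris saline Tween buffer holding calcium plus EGTA and DTT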
[15] = molecular target: Calmodulin-1 (Homo sapiens) (UniProt P0DP23); test: calcium-bound CALM1 binders on microarrays, profiling panel, artefact control for SMM control-protein annotation, biochemical, small-molecule microarray, Cy5-labelled CALM1, plus calcium (AID 1112); conditions: Cy5-CALM1 binding fluorescence, higher = more signal;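 also: score merges spot fluorescence with signal to noise from triplicate slides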
[16] = small-molecule microarray binders of probe aWnt5a, primary screen, biochemical, biotinylated probe, 635/667 nm fluorescence (AID 1113); conditions: higher = more signal;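 also: score merges 667 nm fluorescence intensity with signal-to-noise per printed feature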
[17] = small-molecule microarray binders of probe aShh, primary screen, biochemical, biotinylated probe, 635/667 nm fluorescence (AID 1114); conditions: higher = more signal;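 also: probe is biotin-labelled aShh protein from a stem cell growth factor screen; measures binding of labelled protein to compounds printed on the slide; score merges feature fluorescence at 667 nm with signal-to-noise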
[18] = small-molecule microarray binders of probe aNog, primary screen, biochemical, biotinylated probe, 635/667 nm fluorescence (AID 1115); conditions: higher = more signal;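 also: probe is biotinylated aNog protein used at 0.15 µg/mL for 1 h at 4 C; z-score combines 667 nm fluorescence of each spot with its signal to noise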
[19] = molecular target: Torsin-1A-interacting protein 1 (Homo sapiens) (UniProt Q5JTV8); test: LAP1 binders from COS7 cell lysate, primary screen, small-molecule microarray, 635/667 nm fluorescence (AID 1116); conditions: COS7-hLAP1 lysate binding, 635 nm fluorescence, higher = more signal
[20] = molecular target: Alpha-bungarotoxin (Bungarus multicinctus) (UniProt P60615); test: alpha-bungarotoxin binders on microarray, profiling panel, artefact control for SMM control protein annotation, biochemical, small-molecule microarray, Alexa647 label, 635/667 nm fluorescence (AID 1117); conditions: alpha-BTX-A647 binding fluorescence, higher = more signal
Alpha-bungarotoxin (Bungarus multicinctus), sequence (P60615 whole entry, looked up): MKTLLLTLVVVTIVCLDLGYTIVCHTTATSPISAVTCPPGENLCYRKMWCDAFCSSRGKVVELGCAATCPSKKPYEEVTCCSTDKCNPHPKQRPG

Left-right determination factor 2 (Homo sapiens), sequence (O00292 whole entry, looked up): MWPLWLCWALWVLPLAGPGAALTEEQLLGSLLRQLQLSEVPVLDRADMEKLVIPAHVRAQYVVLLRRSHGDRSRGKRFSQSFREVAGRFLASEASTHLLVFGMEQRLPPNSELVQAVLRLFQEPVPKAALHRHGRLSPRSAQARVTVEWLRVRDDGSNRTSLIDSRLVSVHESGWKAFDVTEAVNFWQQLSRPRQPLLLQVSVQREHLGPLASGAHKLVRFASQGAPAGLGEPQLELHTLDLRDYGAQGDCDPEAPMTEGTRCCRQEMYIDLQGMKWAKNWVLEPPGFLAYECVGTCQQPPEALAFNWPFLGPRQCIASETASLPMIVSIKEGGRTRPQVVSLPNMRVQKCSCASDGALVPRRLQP
Epidermal growth factor receptor (Homo sapiens), sequence (P00533 whole entry, looked up): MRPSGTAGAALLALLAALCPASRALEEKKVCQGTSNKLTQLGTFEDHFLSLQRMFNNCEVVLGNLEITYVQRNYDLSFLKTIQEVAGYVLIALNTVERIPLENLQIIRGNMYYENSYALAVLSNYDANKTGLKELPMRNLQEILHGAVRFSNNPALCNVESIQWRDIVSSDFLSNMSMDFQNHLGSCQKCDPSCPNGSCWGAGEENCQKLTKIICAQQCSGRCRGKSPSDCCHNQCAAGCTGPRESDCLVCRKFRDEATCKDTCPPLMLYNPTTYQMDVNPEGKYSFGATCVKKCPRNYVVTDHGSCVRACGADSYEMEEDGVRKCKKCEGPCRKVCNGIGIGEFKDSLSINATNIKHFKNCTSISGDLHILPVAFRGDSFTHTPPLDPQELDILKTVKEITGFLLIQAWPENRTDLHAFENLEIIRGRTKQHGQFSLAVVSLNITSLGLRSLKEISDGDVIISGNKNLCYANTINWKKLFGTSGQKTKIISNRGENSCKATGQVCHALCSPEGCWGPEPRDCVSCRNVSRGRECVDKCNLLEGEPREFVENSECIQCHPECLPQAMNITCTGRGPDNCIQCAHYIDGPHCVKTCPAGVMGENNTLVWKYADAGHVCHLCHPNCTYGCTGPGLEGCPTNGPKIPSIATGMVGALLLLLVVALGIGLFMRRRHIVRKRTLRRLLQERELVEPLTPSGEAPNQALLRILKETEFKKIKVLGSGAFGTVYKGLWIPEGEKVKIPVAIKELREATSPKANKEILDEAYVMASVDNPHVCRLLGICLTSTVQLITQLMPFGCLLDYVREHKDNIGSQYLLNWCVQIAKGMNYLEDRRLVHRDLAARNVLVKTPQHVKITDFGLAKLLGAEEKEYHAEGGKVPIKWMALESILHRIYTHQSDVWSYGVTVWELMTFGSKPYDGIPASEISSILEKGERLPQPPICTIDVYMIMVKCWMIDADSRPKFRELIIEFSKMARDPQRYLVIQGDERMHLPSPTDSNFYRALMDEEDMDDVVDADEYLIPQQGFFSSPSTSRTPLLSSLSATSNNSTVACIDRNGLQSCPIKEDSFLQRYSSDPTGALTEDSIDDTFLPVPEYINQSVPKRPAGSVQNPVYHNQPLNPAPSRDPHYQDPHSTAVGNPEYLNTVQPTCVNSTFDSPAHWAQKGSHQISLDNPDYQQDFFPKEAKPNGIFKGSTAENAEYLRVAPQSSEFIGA
Dickkopf-related protein 1 (Homo sapiens), sequence (O94907 whole entry, looked up): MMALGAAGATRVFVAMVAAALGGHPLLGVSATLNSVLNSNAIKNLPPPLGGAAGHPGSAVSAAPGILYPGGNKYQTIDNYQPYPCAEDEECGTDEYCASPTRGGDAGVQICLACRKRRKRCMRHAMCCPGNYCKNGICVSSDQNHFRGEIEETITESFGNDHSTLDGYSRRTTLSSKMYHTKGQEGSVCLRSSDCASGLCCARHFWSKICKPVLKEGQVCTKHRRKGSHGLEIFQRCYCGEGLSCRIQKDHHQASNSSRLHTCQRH
Fibroblast growth factor 10 (Homo sapiens), sequence (O15520 whole entry, looked up): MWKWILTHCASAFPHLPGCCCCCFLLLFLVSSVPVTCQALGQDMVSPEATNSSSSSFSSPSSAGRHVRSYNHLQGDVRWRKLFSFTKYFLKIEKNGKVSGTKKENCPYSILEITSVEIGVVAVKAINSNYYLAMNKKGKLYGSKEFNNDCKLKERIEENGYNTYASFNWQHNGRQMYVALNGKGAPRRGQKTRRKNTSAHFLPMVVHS
Follistatin-related protein 3 (Homo sapiens), sequence (O95633 whole entry, looked up): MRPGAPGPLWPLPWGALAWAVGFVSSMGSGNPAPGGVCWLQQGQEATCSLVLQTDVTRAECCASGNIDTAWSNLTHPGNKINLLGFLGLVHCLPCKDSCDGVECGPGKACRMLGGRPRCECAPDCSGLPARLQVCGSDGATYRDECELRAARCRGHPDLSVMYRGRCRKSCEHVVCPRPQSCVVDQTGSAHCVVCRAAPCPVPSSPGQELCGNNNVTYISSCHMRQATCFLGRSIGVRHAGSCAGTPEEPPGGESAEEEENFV
Torsin-1A-interacting protein 1 (Homo sapiens), sequence (Q5JTV8 whole entry, looked up): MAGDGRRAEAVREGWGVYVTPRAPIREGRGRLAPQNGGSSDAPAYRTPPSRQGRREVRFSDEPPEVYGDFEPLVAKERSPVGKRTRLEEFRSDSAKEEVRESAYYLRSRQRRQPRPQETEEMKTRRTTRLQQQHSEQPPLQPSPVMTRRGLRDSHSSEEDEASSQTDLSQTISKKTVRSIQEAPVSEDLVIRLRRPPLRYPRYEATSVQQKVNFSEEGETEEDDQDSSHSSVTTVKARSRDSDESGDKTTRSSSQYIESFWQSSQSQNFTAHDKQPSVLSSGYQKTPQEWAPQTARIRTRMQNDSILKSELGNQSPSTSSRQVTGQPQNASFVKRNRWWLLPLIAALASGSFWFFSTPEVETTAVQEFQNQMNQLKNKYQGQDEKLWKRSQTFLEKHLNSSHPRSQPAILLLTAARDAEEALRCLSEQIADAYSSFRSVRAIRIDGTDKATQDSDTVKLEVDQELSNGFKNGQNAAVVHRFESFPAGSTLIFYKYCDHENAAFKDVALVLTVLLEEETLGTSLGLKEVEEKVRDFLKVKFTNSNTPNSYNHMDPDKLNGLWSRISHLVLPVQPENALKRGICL

Row | Compound | composite z-score [1] | composite z-score [2] | composite z-score [3] | z-score [4] | composite z-score [5] | composite z-score [6] | composite z-score [7] | composite z-score [8] | composite z-score [9] | composite z-score [10] | composite z-score [11] | z-score [12] | composite z-score [13] | composite z-score [14] | composite z-score [15] | composite z-score [16] | composite z-score [17] | composite z-score [18] | composite z-score [19] | composite z-score [20]
1 | COCCOC(=O)N1C(=O)[C@@]2(c3cc(C#CCC(C(=O)OC)C(=O)OC)ccc31)[C@H](C(=O)N1CCCCCCC1)[C@H]1C(=O)O[C@H](c3ccccc3)[C@H](c3ccccc3)N1[C@@H]2c1ccccc1OCCO | 1.61 | 2.62 | 1.59 | -0.815 (inactive) | 0.547 | 1.32 | 0.893 | 1.67 | 0.987 | 1.96 | 1.32 | -2.25 | 1.09 | 2.56 | 1.63 | 0.931 | 2.96 | 3.14 | 3.82 | 2.51
2 | COC(=O)c1c(CC[C@@H](CO)NC(=O)N[C@@H](Cc2ccccc2)Cn2cc(-c3cncn3C)nn2)oc(C(C)=O)c1C(=O)OC | 0.942 | -0.193 | -0.192 | -1.71 (inactive) | 0.481 | 0.352 | -0.913 | 0.367 | -0.376 | -0.721 | 1.47 | -0.594 | -0.338 | 0.162 | -0.329 | -0.124 | -0.0866 | -0.394 | 1.62 | 0.581
3 | CC(C)CNC(=O)[C@@H]1c2ccccc2C(=O)N(CC23CC4CC(CC(C4)C2)C3)[C@H]1c1ccc(CO)cc1 | 0.248 | 0.031 | 0.446 | -1.46 (inactive) | 0.124 | 1.02 | 0.0591 | 0.777 | -0.0314 | 0.471 | 1.34 | -1.05 | 0.0408 | 0.725 | 0.769 | -0.0685 | 0.14 | -0.436 | 0.862 | 1.15
4 | C#CCN([C@H](/C=C/C1CC1)[C@@H](O)Cc1ccccc1)[C@@H](Cc1ccccc1)C(=O)OC | -0.135 | -0.281 | 0.0495 | -0.606 (inactive) | -0.351 | -0.604 | -0.215 | 0.232 | -0.0707 | 0.858 | -0.197 | -2.64 | 0.0052 | -0.752 | -0.861 | -0.124 | 0.0639 | -0.33 | -0.188 | -0.0484
5 | CCCCC(=C=CC[C@@H](O)c1cccc(OCCO)c1)C[C@@H](O)COCc1ccccc1 | 0.377 | -0.17 | -0.325 | -1.21 (inactive) | 0.483 | 0.0702 | -1.35 | -0.526 | -0.274 | 0.211 | -0.622 | -1.78 | -0.0756 | -0.613 | -0.285 | -0.096 | -0.0709 | -0.219 | 0.546 | 1.35
6 | Cc1ccc(S(=O)(=O)N2[C@@H](c3ccccc3)C(C(=O)O)=CC[C@H]2c2ccc(C#N)cc2)cc1 | 1.16 | 0.543 | 0.864 | -0.0152 (inactive) | 0.888 | 0.379 | 0.0164 | 0.273 | -0.522 | 0.667 | 1.24 | -0.494 | -0.145 | 0.302 | -0.269 | 0.0267 | 0.385 | 0.823 | 1.84 | 1.57
7 | COCC1=C([C@H](O)CCc2ccccc2)[C@H](CO)n2c(=O)n(-c3ccccc3)c(=O)n2C1 | -0.285 | -0.412 | -0.39 | -1.12 (inactive) | -0.187 | -0.295 | 0.445 | -0.41 | 0.353 | 0.785 | -0.253 | -0.482 | 0.292 | -0.357 | -0.764 | -0.175 | -0.0553 | -0.0927 | -0.103 | -0.349
8 | COC(=O)[C@@]1(Cc2ccccc2CN=[N+]=[N-])COC(c2ccc(OCCCO)cc2)=N1 | 1.97 | 0.269 | 1.23 | 0.861 (inactive) | -1.76 | -1.02 | -1.76 | -1.68 | -3.61 | -1.48 | -0.273 | -0.221 | -2.75 | -0.759 | 0.0354 | -0.292 | 1.69 | 0.199 | 0.202 | 3.02
9 | C=CCC(OC(C)=O)[C@@H]1[C@@H](N(Cc2ccc(-c3ccccc3)cc2)C(=O)c2cccc3ccccc23)c2cc(OCCCO)ccc2N1C(=O)c1ccc2ccccc2c1 (stereo not given in full) | -0.859 | 1.11 | -0.0972 | -0.686 (inactive) | 0.256 | 0.201 | -0.0576 | 0.5 | -0.19 | 1.08 | 0.403 | -0.464 | -0.0981 | 0.187 | 0.188 | -0.0685 | -0.399 | -0.258 | -0.0482 | 0.971
10 | C/C=C/CN(C(=O)C#Cc1ccccc1)[C@H](CO[Si](C)(C)C(C)(C)C)c1ccccc1 | -0.435 | -0.65 | -0.169 | -3.21 (inactive) | -1.27 | -0.0745 | -1.37 | -1.44 | -0.72 | 1.19 | 0.0833 | -0.944 | -0.594 | -0.855 | -1.76 | -0.286 | -0.372 | -0.338 | -0.721 | -2.16
11 | COCCCN1C(=O)[C@@]2(Cc3ccccc31)c1ccccc1C(=O)N(Cc1ccccc1OC)[C@H]2c1ccc(CO)cc1 | -0.909 | 0.612 | 0.9 | 0.307 (inactive) | -0.426 | -0.428 | -0.352 | 0.154 | 0.514 | 0.157 | -0.739 | -0.185 | -0.283 | 0.0145 | -0.0984 | 0.0759 | -0.138 | 0.417 | 0.145 | 0.212
